Laboratory results taken from the supplement of paper PMC6555819.

Assays:
Assay in all cases: PBM binding z-score (relative to random genomic background probes); higher = stronger binding; sequences stand for … in GC…GCGATTGACAGCGTAGAATGAAGG
[1] = tested on: FXR:RXRa (NR concentration 270 nM, RXRa partner concentration 90 nM)
In short: (§1)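 Regression normalization was applied to scanned fluorescence from custom Agilent 4×180K protein-binding microarrays. Before scanning, arrays were incubated 1 h with ligand-free nuclear receptor dimers, and binding was detected with antibodies against each partner (one per run). Binding z-scores use the random background probes as reference.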

[2] = tested on: LXRa:RXRa (NR concentration 270 nM, RXRa partner concentration 90 nM)
In short: as §1

[3] = tested on: LXRa homodimer (NR concentration 270 nM)
In short: as §1

[4] = tested on: LXRb:RXRa (NR concentration 270 nM, RXRa partner concentration 90 nM)
In short: as §1

[5] = tested on: LXRb homodimer (NR concentration 270 nM)
In short: as §1

[6] = tested on: PPARa:RXRa (NR concentration 270 nM, RXRa partner concentration 90 nM)
In short: as §1

[7] = tested on: PPARg:RXRa (NR concentration 180 nM, RXRa partner concentration 90 nM)
In short: as §1

[8] = tested on: PPARg:RXRa 270nM:90nM, anti-RXR (NR concentration 270 nM, RXRa partner concentration 90 nM)
In short: as §1

[9] = tested on: PPARg:RXRa 30nM:10nM, anti-RXR (NR concentration 30 nM, RXRa partner concentration 10 nM)
In short: as §1

[10] = tested on: PPARg:RXRa 90nM:30nM, anti-RXR (NR concentration 90 nM, RXRa partner concentration 30 nM)
In short: as §1

[11] = tested on: PPARg:RXRa DBDmut IVT, anti-RXR (DBD mutation: RXRa K156A/R161A, NR concentration 270 nM, RXRa partner concentration 90 nM)
In short: as §1

[12] = tested on: PPARg:RXRa IVT, anti-PPARg (NR concentration 270 nM, RXRa partner concentration 90 nM)
In short: as §1

[13] = tested on: PPARg DBDmut:RXRa IVT, anti-PPARg (DBD mutation: PPARg1 K132A/R137A, NR concentration 270 nM, RXRa partner concentration 90 nM)
In short: as §1

[14] = tested on: PPARg DBDmut IVT, anti-PPARg (DBD mutation: PPARg1 K132A/R137A, NR concentration 270 nM)
In short: as §1

[15] = tested on: PPARg homodimer (NR concentration 180 nM)
In short: as §1

[16] = tested on: PXR:RXRa (NR concentration 270 nM, RXRa partner concentration 90 nM)
In short: as §1

[17] = tested on: PXR homodimer (NR concentration 270 nM)
In short: as §1

[18] = tested on: RARa:RXR (NR concentration 270 nM, RXRa partner concentration 90 nM)
In short: as §1

[19] = tested on: RARa homodimer (NR concentration 270 nM)
In short: as §1

[20] = tested on: RARb:RXRa (NR concentration 270 nM, RXRa partner concentration 90 nM)
In short: as §1

| Sequence | PBM binding z-score [1] | PBM binding z-score [2] | PBM binding z-score [3] | PBM binding z-score [4] | PBM binding z-score [5] | PBM binding z-score [6] | PBM binding z-score [7] | PBM binding z-score [8] | PBM binding z-score [9] | PBM binding z-score [10] | PBM binding z-score [11] | PBM binding z-score [12] | PBM binding z-score [13] | PBM binding z-score [14] | PBM binding z-score [15] | PBM binding z-score [16] | PBM binding z-score [17] | PBM binding z-score [18] | PBM binding z-score [19] | PBM binding z-score [20] |
| --- | --- | --- | --- | --- | --- | --- | --- | --- | --- | --- | --- | --- | --- | --- | --- | --- | --- | --- | --- | --- |
| TCTATTTGTTGATTAGGGCAACCGAAACAGCGGA | 0.7 | 0.785 | 0.435 | 0.575 | 1.08 | 0.93 | 0.259 | 2.04 | 3.98 | 2.81 | 1.93 | 1.79 | 1.53 | 1.99 | 1.59 | 0.675 | 0.358 | 0.837 | 1.13 | 1.09 |
| AGAACGAGGGCACGCTGAGTTAATAGCAGAGTAG | 0.956 | 0.697 | -0.612 | 0.378 | -1.03 | 1.99 | 2.22 | 1.65 | 0.0968 | 1.08 | 4.13 | 3.9 | -0.114 | 0.0711 | 0.0693 | 1.38 | -0.237 | 0.718 | -0.564 | 2.52 |
| GCGACTGGGGCACAGCAGGTTACCATAAGGTTGG | 0.178 | 0.265 | -0.715 | -0.0951 | -1.1 | 0.996 | 1.75 | 1.45 | -0.344 | 0.859 | 5.07 | 4.28 | -0.331 | -0.666 | 0.354 | 0.113 | -0.29 | 0.435 | -0.475 | 0.997 |
| GGAACGAGGGCATTCGAGCTGATAGCATGGCGAT | 0.586 | 0.0957 | -0.939 | -0.339 | -0.953 | 1.17 | 0.733 | 0.363 | -0.239 | -0.177 | 2.71 | 1.64 | -0.32 | -0.167 | -0.0868 | 0.26 | -0.341 | -0.000407 | -0.846 | 1.45 |
| ATCTCTAGGTAACAAGTTCAGTCAAAGAGAGGAC | 0.865 | 0.77 | 0.75 | 0.867 | 0.743 | 1.5 | 1.4 | 2.12 | 1.16 | 1.85 | 3.46 | 2.97 | 1.25 | 1.27 | 1.63 | 1.77 | 2.04 | 1.1 | 1.66 | 1.62 |
| ATCTCTAGGTAATGTTCAGTGAAAGATCGATAGA | 0.347 | 0.554 | 0.048 | 0.107 | 1.09 | 0.239 | 0.489 | 0.323 | 0.558 | 0.276 | 2.57 | 1.63 | 1.27 | 1.25 | 0.598 | 0.381 | 0.219 | 0.543 | 0.802 | 0.148 |
| AGTCAAAGTTCAGGCCGAGGTAACGTAAAGCACG | 4.1 | 4.03 | 1.27 | 1.71 | 0.0903 | 3.25 | 4.14 | 5.07 | 1.71 | 4.1 | -0.249 | 1.8 | 0.687 | 0.000554 | 2.4 | 3.17 | 1.77 | 3 | 0.163 | 4.4 |
| TAGCCTAGGTCATTCAGGGGCCAGTGTAGAAAGC | 4.78 | 3.98 | 0.7 | 3.06 | 1.08 | 3.66 | 1.53 | 2.43 | 0.00175 | 1.14 | 1.87 | 2.74 | 0.0729 | -0.141 | 1.39 | 2.27 | -0.259 | 3.32 | -0.591 | 3.96 |
| CCGACAGGGGCAGAAAGGTTACCATACCATCCGG | 0.56 | 0.716 | -0.132 | 1.04 | -0.954 | 1.95 | 1.47 | 1.96 | 0.381 | 1.32 | -0.112 | 0.0354 | -1.22 | -0.752 | 1.16 | 1.25 | 0.36 | 1.92 | 0.385 | 1.95 |
| GATACAGGGTCAGGGCCAGAGTACGCGTATTGAT | 4.33 | 2.61 | -0.233 | 2.53 | -0.183 | 4.46 | 3.86 | 3.63 | 0.972 | 2.36 | 1.35 | 2.69 | -0.0398 | -0.619 | 1.64 | 2.28 | 0.125 | 3.24 | 0.471 | 3.82 |
| CCAGACTGGTGAAAGGTAACTCAGTCTGGTACGC | -0.45 | -0.241 | -0.759 | -0.0625 | -0.842 | 1.46 | 2.67 | 3.83 | 1.66 | 3.26 | 0.00689 | 0.829 | -0.709 | -0.951 | 0.201 | -0.0709 | -0.492 | 0.039 | -0.414 | 0.363 |
| TCTTGTAGATCAGCAGGTCAAGAAAGCTGGCCAA | 1.17 | 1.55 | 0.209 | 1.59 | -0.222 | 2.5 | 0.457 | 2.37 | 2.48 | 2.59 | 1.57 | 1.61 | -0.677 | -0.699 | 0.129 | 1.6 | -0.4 | 2.18 | -0.58 | 2.01 |
| TCAGACACGTGAAGGTAACTCAGGTACGCAGTCG | 0.454 | 1.57 | -0.182 | 0.638 | -0.58 | 0.588 | 0.903 | 1.81 | 3.41 | 2.58 | 2.01 | 0.0169 | -0.15 | -0.175 | 0.0115 | 0.416 | -0.294 | 0.632 | -0.256 | 0.338 |
| CCCTACGGGTCACGAGGTTATAGCACGACGAGCG | 6.43 | 4.68 | 0.337 | 4.01 | -0.522 | 5.71 | 6.58 | 6.23 | 2.52 | 4.88 | 2.05 | 4.19 | 0.401 | 0.144 | 2.51 | 4.57 | 0.609 | 5.9 | 1.28 | 4.36 |
